A selection: hits, their analogues and other compounds. The true share with any hit is near 7.2%.
RE007 growth inh: less growth of the S. pombe RE007 Vpr strain; S. pombe RE007 Vpr strain, BacTiter-Glo ATP luminescence, 24 h; Potency, µM (top dose mostly 92.2 µM), inactives show at the highest dose activity change, negative = less growth, actives largely listed as inhibitors; 360,000 tested, 0.21% active; active = well fitted falling curve with a large enough effect; inconclusive = small, poorly fitted or top-dose-only effect; inactive = no such curve, though single readings can be large or run the other way; also: nearly all actives have a fitted effect of over 50% in size
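Fission yeast strain RE007, carrying one chromosomally integrated HIV-1 vpr copy, was seeded at OD 0.01 in PMG+AL medium with 23 nL pinned compound. After 24 h at 30 °C and 99% humidity, viability was read by BacTiter-Glo luminescence.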
FMDV inh: foot and mouth disease virus antiviral activity | FMDV antiviral cell-based qHTS | Potency, µM (titrated, usually from 57.9 µM), for inactives: at the top dose activity change, negative = inhibition, usual class: inhibitors | 410,000 tested, 1.2% active; calls by dose curve; tested in HEK293T cells; also: read-out not given here; nearly all actives have a fitted effect of over 45% in size
HCV inh: inhibitors of hepatitis C virus infection; Huh7.5.1 HCVcc-Cre infection, luciferase reporter, 44 h; Potency, µM (series often up to 41.8 µM), for inactives: top-dose activity change, negative = inhibition, hits mostly inhibitors; 340,000 tested, 3.4% active; AID 651820
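Cells (1,000/well) were plated 4 h before compound, then infected with HCVcc-Cre virus (~0.5 moi). After 44 h further culture, infection was read as luciferase luminescence following a 15 min substrate incubation at room temperature.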
Lassa entry inh: blocks Lassa virus binding to or entry into cells; Lassa virus pseudotype entry inhibition, cell reporter; Potency, µM (titrated, usually from 37.9 µM), for inactives: top-dose activity change, negative = inhibition, most hits filed as inhibitors; 300,000 tested, 1.2% active; AID 540256; calls by dose curve; tested in HEK293 cells; also: nearly all actives have a fitted effect of over 50% in size
MARV entry inh: blocks Marburg virus binding to or entry into cells; 300,000 tested, 1.8% active; Potency, µM (titrated, usually from 37.8 µM), for inactives: at the highest dose activity change, negative = inhibition, most hits filed as inhibitors; Marburg virus pseudotyped entry inhibition, cell reporter; AID 540276; calls by dose curve; tested in HEK293 cells
Sm TGR block: blocks Schistosoma mansoni thioredoxin glutathione reductase; Q962Y6; purified TGR, DTNB reduction, TNB absorbance 405 nm; Potency, µM (top dose mostly 114 µM), for inactives: at the top dose activity change, negative = inhibition, hits mostly inhibitors; 360,000 tested, 3% active; AID 485364; also: nearly all actives have a fitted effect of over 60% in size
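TGR 20 nM + NADPH 100 uM (dispensed conc.), cpd preinc 15 min RT; start with NADPH (500 uM addition) then DTNB (15 mM addition). Kinetic TNB absorbance, 405 nm filter. Four-parameter Hill fit across titration.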
Numbers without * were called inactive; ? = inconclusive; . = not tested or not shown; [ ] = dose if it differs, or a comment. Unless noted, calls follow the shape of the dose curve; as a rule, active = well fitted curve in the direction sought with a large enough effect; inconclusive = small, poorly fitted or top-dose-only effect, or another doubt; inactive = no such curve, though single readings can be large; an effect the other way counts as inactive or inconclusive. % is scaled to controls: 0 for no effect and ±100 for the full control effect; potency is read from the fitted curve at half-maximal effect.

SMILES | RE007 growth inh | FMDV inh | HCV inh | Lassa entry inh | MARV entry inh | Sm TGR block
COc1cc(/C=C2\C(=O)ON=C2c2ccc(Cl)cc2)ccc1O | 3% | 25µM* | 8% | -22%[46.1 µM] | ? | .
O=C(CCOc1ccccc1)N(Cc1cccnc1)c1nc2ccc(F)cc2s1 | . | -2% | . | -13%[46.1 µM] | . | 4µM*
CCCCS(=O)(=O)/C=C\C=C/S(=O)(=O)CCCC | 8.9µM* | ? | 2.5µM* | 11µM* | ? | 2.2µM*
CCc1ccc(NC(=O)CC(c2cc(OC)c(OC)c(OC)c2)N2Cc3ccccc3C2=O)cc1 (stereo unspecified) | . | 68% | . | -11%[46.1 µM] | . | 3%
Cc1ccc(NC(=O)/C(C#N)=C\c2ccc(-c3ccc(Cl)cc3)o2)c(C)c1 | . | -20% | . | 26%[46.1 µM] | . | -8%
COc1cc(C#Cc2c(-c3ccccc3)n(C)c3ccccc23)cc(OC)c1 | 3% | -1% | -28%[8.37 µM] | . | . | 7.9µM*
CC(=O)OCC1(C)CN(c2ccccc2)NC1=O (stereo unspecified) | 1% | 7% | -1% | . | . | 7.9µM*
CCc1ccc(NC(=O)CN2C(=O)CCSc3ccccc32)cc1 | . | -7% | . | . | 0%[46.1 µM] | 7%
O=C(c1ccccc1)c1ccc(OCCCN2CCCC2)cc1 | 13% | 32% | 36% | 11% | -17% | -2%
CCOc1ccc(/C=N/OCC(=O)Nc2ccc(OCc3ccccc3)cc2)cc1OC | -26% | 7% | -13% | -1% | ? | -9%
O=C(NC(=S)Nc1cnc2ccccc2c1)c1ccccc1 | -11% | 71% | 14% | . | . | ?
COc1cc(SC)ccc1C(=O)N1CCN(Cc2ccccc2)CC1 | 3% | -23% | 25µM* | ? | -20% | 26%
COc1ccc2ncn(-c3cc(OC(C)c4ccccc4C(F)(F)F)c(C(N)=O)s3)c2c1 (stereo unspecified) | . | . | . | 0.22µM* | . | .
Cc1cc(C)cc(OCCSc2nc3ccc(NC(=O)c4cccs4)cc3s2)c1 | . | -8% | . | 11%[46.1 µM] | -9%[46.1 µM] | 2%
CCC(C(=O)Nc1cc(Cl)ccc1OC)c1ccccc1 (stereo unspecified) | 14% | -11% | ? | -16% | -22% | 2%
C=CCNc1oc(-c2cccc(Cl)c2)nc1C#N | . | 35% | . | . | . | .
CC1CCc2c(sc3ncnc(NCCCOC(C)C)c23)C1 (stereo unspecified) | -7% | ? | 10µM* | -11% | ? | 1%
Cc1ccc(S(=O)(=O)N[C@@H]2COC(=O)[C@@H](C)COC(=O)C/C=C/[C@H]2C)cc1 | . | . | . | . | 7%[14.2 µM] | .
Cc1cc(C)cc(N2C(=O)CC(N3CCOCC3)C2=O)c1 (stereo unspecified) | -10% | 7% | 9% | 12% | ? | 50µM*
COCc1cc(C)nc(SCC(=O)Nc2cc3c(cc2C#N)OCO3)c1C#N | 6% | 2% | 10µM* | 2% | -16% | 7%
CN(CC(=O)Nc1ccc(F)cc1)C(=O)c1cc(-c2ccco2)nc2ccccc12 | 6% | ? | -2% | ? | -14%[46.1 µM] | 11µM*
S=C(Nc1ccccc1)N1CCOCCOCCN(C(=S)Nc2ccccc2)CCOCCOCC1 | 8% | -8% | -4% | 17% | 5.6µM* | 1%
Cc1ccc(/C=C/C(=O)N2CCN(c3ncccn3)CC2)o1 | -2% | ? | -2% | 11% | -5% | 3.2µM*
Cc1ccc2c(c1)N(C(=O)CCC(=O)N1CCN(c3cccc(C)c3C)CC1)CCO2 | 5% | 14µM* | 10µM* | . | . | 15%
CCn1nnc2cc(C(=O)Nc3ccc(C)c(Cl)c3)ccc21 | . | 16% | . | -3%[46.1 µM] | . | 3%
SMILES | RE007 growth inh | FMDV inh | HCV inh | Lassa entry inh | MARV entry inh | Sm TGR block
CCOC(=O)c1sc2nccc(N(C)C)c2c1N=CNOC | 19% | ? | ? | 8% | 3% | -17%
CCNc1nc(NCC)nc(N(C)/N=C/c2ccco2)n1 | -12% | -4% | -16% | . | . | 35µM*
CCOc1ccc(Nc2nc(N)c3ccccc3n2)cc1 | ? | 8.9µM* | 2% | ? | 4.5µM* | -3%
COC(=O)N1C(/C=C/c2ccc3c(c2)OCO3)=Cc2ccccc2C1CC(C)=O (stereo unspecified) | . | . | . | . | -12%[14.2 µM] | .
Cc1ccc(-c2ccc(/C=C3/NC(=O)NC3=O)o2)cc1[N+](=O)[O-] | -2% | -28% | -11% | -17% | -12% | -11%
CCOC(=O)c1c(NC(=O)COC(=O)Cc2n[nH]c(=O)c3ccccc23)sc(C(=O)N(C)C)c1C | -6% | -10% | ? | 9% | 2% | 5%
COc1ccc(-n2cc(-c3ccccc3)c3c(N4CC(C)OC(C)C4)ncnc32)cc1 (stereo unspecified) | -14% | 22µM* | ? | ? | ? | -8%
CS(=O)(=O)N1CCC2(CC1)CN(C(c1ccccc1)c1ccccc1)C2 | . | -2% | . | . | . | .
O=C(CN1CCN(Cc2ccc3c(c2)OCO3)CC1)Nc1cc(S(=O)(=O)N2CCCC2)ccc1Cl | -17% | ? | 6.3µM* | -6% | ? | 4%
COc1cccc([C@H]2Oc3ccc(OC)cc3C(=NOC[C@@H](O)COCc3ccco3)[C@H]2O)c1 | . | . | . | . | 14%[14.2 µM] | .
N#Cc1ccc(OCc2cn(CC(=O)c3ccc(O)cc3)nn2)cc1 | . | . | . | 1%[46.1 µM] | . | .
CCn1c(C(=O)NCc2cc(Br)ccc2OC)cc2oc3ccccc3c21 | . | -18% | . | . | 2.8µM* | 0%
COc1cc(OC)c(NC(=O)c2ccc(F)cc2)cc1Cl | 1% | 12% | -28% | 16% | -20%[46.1 µM] | .
COCCN1C(=NCCc2cccnc2)NC(c2ccccc2)C(C(=O)OC)=C1C (stereo unspecified) | . | . | . | -21%[14.3 µM] | 54%[14.2 µM] | .
CCCCn1c(N)c(N(Cc2ccccc2OC)C(=O)CN2C(=O)NC3(CCCC3)C2=O)c(=O)[nH]c1=O | 27% | -18% | 18% | -9% | ? | 56µM*
COc1cc(C(=O)Nc2ccc3nc(SCc4ccc(C)cc4)sc3c2)cc(OC)c1OC | . | ? | . | -2%[46.1 µM] | -29%[46.1 µM] | 5%
CCOC(=O)C1CCCN(c2c(N3CCN(C)CC3)c(=O)c2=O)C1 (stereo unspecified) | -6% | 0% | 5% | . | . | 5.6µM*
O=C(COC(=O)c1cncc(Br)c1)NCc1ccco1 | -19% | -16% | 13% | 11% | -1% | 25µM*
Nc1ncnc2c1ncn2[C@@H]1O[C@H](CNCc2ccc(OCC(=O)Nc3ccccn3)cc2)[C@@H](O)[C@H]1O | -22% | -15% | 11% | . | . | .
COc1ccc(CCNC(=O)c2cccc(S(=O)(=O)N3CCCC3)c2)cc1OC | -17% | -23% | -6% | . | . | -16%
COc1ccc(-n2ccnc2SCC(=O)Nc2cccc(OC)c2)cc1 | . | -22% | . | -26%[46.1 µM] | . | -2%
